According to PubChem BioAssay (NCATS):
A number with no mark means an inactive call. Records with an inconclusive call do not appear. Calls of active or inactive are those of the source. Unless noted, calls follow the shape of the dose curve; as a rule, active = well fitted curve in either direction with a large enough effect (not every such curve was filed as active); inconclusive = small, poorly fitted or top-dose-only effect, or another doubt; inactive = flat fitted curve, though single readings scatter.

What was measured:
[1] = AP1 Signaling Pathway (AID 357); conditions: ME-180 AP-1-bla reporter, EGF-induced, beta-lactamase ratio, 5 h; at 17.2 µM (top of the series) unless noted;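 also: ME-180 reporter cells stimulated with EGF at its EC50 level; % is scaled to controls: 0 for no effect and ±100 for the full control effect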
Outline: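 First, ME-180 AP-1-bla cells were cultured overnight at 37 °C in low-serum Opti-MEM. Next, titrated compounds with EC50 EGF were incubated 5 hours. Finally, CCF4 was added for 2.5 hours and the 460/530 nm ratio recorded.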

[2] = NFAT Signaling Pathway (AID 444); conditions: Jurkat NFAT-bla M1, carbachol, beta-lactamase ratio, 5 h; at 17.2 µM (top of the series) unless noted;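 also: carbachol stimulus at about its EC50 of 1 µM final; % is scaled to controls: 0 for no effect and ±100 for the full control effect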
Outline: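 Jurkat cells with NFAT-driven β-lactamase reporter and co-expressed M1 receptor, stimulated with carbachol (final 1 uM, ~EC50), compound titration, 5 h at 37 °C. CCF4 loaded 1 h at RT; 460/530 nm ratio gave %activity and AC50.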

[3] = Stat Signaling Pathway (AID 446); conditions: ME-180 (cervical carcinoma) SIE beta-lactamase reporter, IL-6 stimulated, 5 h; at 17.2 µM (top of the series) unless noted;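 also: ME-180 cervical cancer cells given 40 pM IL-6 alongside compound; SIE-controlled beta-lactamase reporter measured as 460/530 nm FRET emission ratio; % is scaled to controls: 0 for no effect and ±100 for the full control effect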
Outline: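 Normalization used AC90 stimulation (300 pM IL-6) and AC90 inhibition (125 nM pan-JAK inhibitor at 40 pM IL-6). The underlying signal is SIE-driven beta-lactamase in ME-180 cells after 5 h IL-6 exposure with compound.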

[4] = biological target: Glucocorticoid receptor (Homo sapiens) (UniProt P04150); assay: GR-GFP Redistribution (AID 450;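 active = compounds whose dose series gives a full or clear partial fitted curve of increased nuclear translocation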; also: potency is read from the fitted curve at half-maximal effect)
Sequence of Glucocorticoid receptor (Homo sapiens) (P04150 whole entry, looked up): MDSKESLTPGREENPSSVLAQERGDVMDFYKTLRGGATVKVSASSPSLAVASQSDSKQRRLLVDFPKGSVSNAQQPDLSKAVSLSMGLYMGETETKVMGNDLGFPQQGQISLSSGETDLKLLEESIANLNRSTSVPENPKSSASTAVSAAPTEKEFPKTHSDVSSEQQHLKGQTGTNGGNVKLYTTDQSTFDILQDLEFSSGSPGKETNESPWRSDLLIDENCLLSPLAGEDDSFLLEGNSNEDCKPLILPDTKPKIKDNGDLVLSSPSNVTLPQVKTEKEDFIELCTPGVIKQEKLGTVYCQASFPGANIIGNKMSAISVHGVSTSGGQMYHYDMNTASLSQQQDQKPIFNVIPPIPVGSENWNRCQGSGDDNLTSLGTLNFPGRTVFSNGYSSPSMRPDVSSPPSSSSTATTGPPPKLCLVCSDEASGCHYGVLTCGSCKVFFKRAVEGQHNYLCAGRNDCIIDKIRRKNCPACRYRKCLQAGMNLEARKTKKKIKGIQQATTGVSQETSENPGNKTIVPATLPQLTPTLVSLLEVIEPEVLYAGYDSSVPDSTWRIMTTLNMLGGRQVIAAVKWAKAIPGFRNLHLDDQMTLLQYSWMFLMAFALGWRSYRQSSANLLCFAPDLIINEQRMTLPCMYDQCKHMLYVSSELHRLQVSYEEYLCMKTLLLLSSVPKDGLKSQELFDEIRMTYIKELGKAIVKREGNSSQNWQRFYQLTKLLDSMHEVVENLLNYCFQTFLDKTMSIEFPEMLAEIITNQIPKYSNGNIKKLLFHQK

Structure (SMILES)	activity change, negative = inhibition [1]	activity change, negative = inhibition [2] [%]	activity, negative = inhibition [3] [%]	Potency [4] [µM]
Cc1cc(N2CCN(C3CCCC3)CC2)n2c(nc3ccccc32)c1C#N	17.3%	19.5	28.2	> 20.6
COc1ccc(C2=Nn3c(nnc3-c3ccccc3)SC2)cc1OC	-10.8%	-10.8	3.68	> 20.6
CC(=O)N1CCN(c2nc(CC(C)C)c3c(c2C#N)CCC3)CC1	-24.1%	-8.91	-3.38	> 20.6
O=C(CCCN1C(=O)c2ccccc2C1=O)N1CCC(c2ccccc2)C1 (stereo not given)	-21.8%	15.7	1.3	> 20.6
CC(=O)c1ccc(C#CC(C)(C)O)s1	6.06%	-7.12	2.81	> 20.6
CC(NC(=O)NCCCn1ccnc1)(C(F)(F)F)C(F)(F)F	18.8%	-6.4	5.85	> 20.6
CN(C)c1nc2n(c(=S)n1)CCS2	11.5%	3.88	-7.31	> 20.6
COc1ccc(/C(O)=C2/C(=O)C(=O)N(CCCN(C)C)C2c2cccc(Cl)c2)cc1OC (stereo not given)	-5.39%	6.97	3.83	> 20.6
CCOc1nc(SCCOc2ccccc2)nc(N(C)C)n1	-22.1%	28	8.95	> 20.6
COc1cccc(N2CCN(C(=O)c3ccc(=O)oc3)CC2C)c1 (stereo not given)	26.8%	-28.2	-1.83	> 20.6
CCOC(=O)c1n[nH]c2ccccc12	7.22%	0.11	-6.98	> 20.6
CCOC(=O)C1CCCN(c2nc3ccccc3nc2C(C#N)C(=O)OCCOC)C1 (stereo not given)	-28.5%	-3.48	-2.06	> 20.6
c1coc(-c2nnc3sc(-c4cccs4)nn23)c1	-11.6%	-8.1	-3.51	> 20.6
COC(=O)C(C)Sc1nc2c(c(=O)n(C)c(=O)n2C)n1CCC(C)C (stereo not given)	-4.73%	7.85	-10.8	> 20.6
CCN(CC)CCn1c(O)c(N=O)c2ccccc21	90.5% [activator] (active)	-17.1	14.5	> 20.6
CC(C(=O)N1CCCCC1)N1C(=O)c2ccccc2C1=O (stereo not given)	0.952%	8.42	3.42	> 20.6
CCCn1nc(Oc2nc(SC)nc(N(C)C)n2)ccc1=O	12.8%	-5.95	-17.7	> 20.6
CCOc1ccc(Cc2nc(N)nc(N)n2)cc1	-3.76%	6.51	8.67	> 20.6
COC(=O)c1ccc(C2/C(=C(\O)c3ccc4c(c3)OCCO4)C(=O)C(=O)N2CCCN(C)C)cc1 (stereo not given)	10.1%	5.87	-5.8	> 20.6
CCCCC(=O)Nc1c(O)c2ccccc2[nH]c1=O	4%	-5.18	1.28	> 20.6
COc1cccc(-c2nn3c(-c4ccccn4)nnc3s2)c1	-5.18%	-17	9.86	> 20.6
Nc1nonc1-c1noc(N2CCOCC2)n1	4.65%	-8.54	-2.07	> 20.6
Cc1cc(NC(CC(C)C)C(=O)O)nc(Cc2ccccc2)n1 (stereo not given)	0.713%	7.49	5.49	> 20.6
Cc1cc(C)cc(-n2c3nc4ccccc4nc3c3c(=O)n(Cc4ccco4)cnc32)c1	8.24%	-18.2	-16.9	> 20.6
O=C(C(c1ccccc1)N1CCOCC1)N1CCOCC1 (stereo not given)	27.9%	7.74	13.8	> 20.6
